Results taken from PubChem BioAssay (NCI).
“And” between values parts separate entries of the source, which are not always exact repeats. Equal values may be shown once. About 79,000 compounds went through this panel and 15% of them were active in at least one assay; those are over-represented in the sample as a whole. More than one record can exist for a structure, and the calls need not agree. The source made the active and inactive calls. Cut-off read from the data, not from the text of the source: active = growth inhibition above about 70%; inactive = the rest.

Assays:
[1] = NCI Yeast Anticancer Drug Screen. Data for the CLN2oe strain (AID 163);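 note: 0% = growth of vehicle-only control cultures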; conditions: S. cerevisiae CLN2oe strain, stronger effect = higher value
Outline: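 Growth of a genetically modified yeast strain is measured after compound exposure and compared with cultures given vehicle alone.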

[2] = NCI Yeast Anticancer Drug Screen. Data for the cln2 rad14 strain (AID 165);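 note: 0% = growth equal to vehicle treated cultures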; conditions: S. cerevisiae cln2 rad14 strain, stronger effect = higher value
Outline: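 Compounds are applied to the cln2 rad14 yeast strain, and growth is then compared with that of vehicle-treated cultures to give inhibition.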

[3] = NCI Yeast Anticancer Drug Screen. Data for the wt2 strain (AID 169);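 note: 0% = growth of vehicle-treated yeast cultures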; conditions: S. cerevisiae wt2 strain growth inhibition, stronger effect = higher value
Outline: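 This strain belongs to a panel of yeast strains with defined genetic alterations in DNA damage repair or cell cycle control. Compounds are applied, and growth inhibition is measured against vehicle-treated cultures.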

[4] = NCI Yeast Anticancer Drug Screen. Data for the mlh1 strain (AID 171);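 note: 0% = growth of vehicle-treated control cultures of the same strain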; conditions: S. cerevisiae mlh1 strain growth inhibition, stronger effect = higher value
Outline: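 Growth of the mutant yeast strain after compound exposure, expressed as inhibition relative to vehicle-only controls.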

[5] = NCI Yeast Anticancer Drug Screen. Data for the mlh1 rad18 strain (AID 175); conditions: S. cerevisiae mlh1 rad18 strain growth inhibition, stronger effect = higher value
Outline: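 Read-out is yeast growth inhibition, calculated against vehicle-only controls. The compound was applied to a strain engineered with DNA damage repair alterations.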

[6] = NCI Yeast Anticancer Drug Screen. Data for the rad18 strain (AID 177); conditions: S. cerevisiae rad18 mutant growth inhibition, stronger effect = higher value
Outline: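 Growth of the mutant yeast strain after compound exposure, normalised to vehicle-only cultures.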

[7] = NCI Yeast Anticancer Drug Screen. Data for the rad50EPP+ strain (AID 151);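 note: 0% = growth of vehicle-treated control cultures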; conditions: S. cerevisiae rad50 mutant strain, stronger effect = higher value
Outline: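 Compounds were applied to the rad50EPP+ yeast strain, which bears a defined DNA repair alteration, and growth inhibition was determined relative to vehicle-treated cultures.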

[8] = NCI Yeast Anticancer Drug Screen. Data for the mgt1 strain (AID 153); conditions: S. cerevisiae mgt1 mutant growth inhibition, stronger effect = higher value
Outline: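 Strain: mgt1 yeast, one of a set carrying defined DNA damage repair or cell cycle control alterations. Compound-treated growth compared with vehicle.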

[9] = NCI Yeast Anticancer Drug Screen. Data for the rad50 strain (AID 155);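 note: 0% = growth of vehicle-only cultures of the same strain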; conditions: S. cerevisiae rad50 strain growth inhibition, stronger effect = higher value
Outline: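 Relative growth inhibition (compound vs vehicle) was measured in yeast with a defined repair-gene alteration.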

[10] = NCI Yeast Anticancer Drug Screen. Data for the mec2-1 strain (AID 157); conditions: S. cerevisiae mec2-1 strain, stronger effect = higher value
Outline: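 Strain: mec2-1 (DNA repair/cell cycle alteration). Compound exposure, then growth measured; inhibition expressed relative to vehicle.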

[11] = NCI Yeast Anticancer Drug Screen. Data for the rad14 strain (AID 159);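 note: 0% = growth of vehicle-treated control cultures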; conditions: S. cerevisiae rad14 strain growth inhibition, stronger effect = higher value
Outline: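 Screen for anticancer potential: a yeast strain altered in DNA damage repair is grown with compound, and reduced growth is quantified against vehicle controls.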

[12] = NCI Yeast Anticancer Drug Screen. Data for the sgs1 mgt1 strain (AID 161);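 note: 0% = growth of cultures given vehicle only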; conditions: S. cerevisiae sgs1 mgt1 strain, stronger effect = higher value
Outline: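 Test agents were incubated with a DNA-repair-mutant yeast strain. Growth was then read and compared against vehicle-treated controls.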

[13] = NCI Yeast Anticancer Drug Screen. Data for the bub3 strain (AID 167); conditions: S. cerevisiae bub3 mutant strain, stronger effect = higher value
Outline: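 Screening used yeast with an engineered genetic alteration affecting cell cycle control. Compound-exposed cultures were compared with vehicle cultures, and reduced growth was taken as inhibition.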

[14] = NCI Yeast Anticancer Drug Screen. Data for the sgs1 strain (AID 173);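 note: 0% = growth of vehicle-only control cultures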; conditions: S. cerevisiae sgs1 mutant, stronger effect = higher value
Outline: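 Growth of a yeast strain bearing a defined genetic alteration is measured after compound treatment. Inhibition is expressed relative to vehicle-only controls.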

[15] = NCI Yeast Anticancer Drug Screen. Data for the wt1 strain (AID 149);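 note: 0% = growth of vehicle-treated wt1 cultures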; conditions: S. cerevisiae wt1 strain (SPY 50644) growth inhibition, stronger effect = higher value
Outline: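 Using yeast strain wt1, compound-induced growth inhibition was determined against vehicle-treated cultures.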

[16] = at 5.0 µM (retest, dose inferred, filed as 0.5)
[17] = at 50.0 µM (retest, dose inferred, filed as 5.0)

Measured: growth inhibition

O=S(=O)(CCC[C@H]1[C@@H](CCOCc2ccccc2)C2CCCN1O2)c1ccccc1 (stereo partly specified)
inactive: [1]; at 3.7 µM 6% | [1]; at 11.0 µM 5% | [1]; at 33.0 µM 16% | [1]; at 100.0 µM 37% | [2]; [16] -7% | [2]; [17] 46% | [2]; at 50.0 µM 42.5% | [3]; at 1.2 µM -1% | [3]; at 3.7 µM -1% | [3]; at 11.0 µM -3% | [3]; at 33.0 µM 2% | [3]; at 100.0 µM 26% | [4]; at 1.2 µM 3% | [4]; at 3.7 µM 3% | [4]; at 11.0 µM 1% | [4]; at 33.0 µM 7% | [4]; at 100.0 µM 26% | [5]; [16] -14% | [5]; [17] -2% | [5]; at 50.0 µM 0.4% | [6]; at 1.2 µM 2% | [6]; at 3.7 µM 6% | [6]; at 11.0 µM 4% | [6]; at 33.0 µM 7% | [6]; at 100.0 µM 19%

CCCCCCCCCCCCCCCCCN
32.8% (inactive) and 90.2% (active): [13]; at 50.0 µM
23.5% (inactive) and 89.9% (active): [5]; at 50.0 µM
active: [7]; at 11.0 µM 82% | [7]; at 33.0 µM 97% | [7]; at 100.0 µM 96% | [8]; at 11.0 µM 86% | [8]; at 33.0 µM 97% | [8]; at 100.0 µM 96% | [9]; at 11.0 µM 85% | [9]; at 33.0 µM 97% | [9]; [17] 96% | [9]; at 100.0 µM 94% | [10]; at 11.0 µM 91% | [10]; at 33.0 µM 98% | [10]; [17] 97% | [10]; at 100.0 µM 93% | [11]; at 33.0 µM 95% | [11]; at 100.0 µM 94% | [1]; at 11.0 µM 94% | [1]; at 33.0 µM 98% | [1]; at 100.0 µM 95% | [2]; [17] 90% | [13]; at 11.0 µM 90% | [13]; at 33.0 µM 98% | [13]; [17] 97% | [13]; at 100.0 µM 95% | [3]; at 33.0 µM 90% | [3]; at 100.0 µM 96% | [4]; at 11.0 µM 90% | [4]; at 33.0 µM 97% | [4]; at 100.0 µM 94% | [14]; at 33.0 µM 97% | [14]; at 100.0 µM 96% | [5]; [17] 96% | [6]; at 100.0 µM 93%
inactive: [7]; at 1.2 µM -14% | [7]; at 3.7 µM 11% | [8]; at 1.2 µM -29% | [8]; at 3.7 µM -24% | [9]; at 1.2 µM -27% | [9]; at 3.7 µM -17% | [9]; [16] 26% | [10]; at 1.2 µM -37% | [10]; at 3.7 µM -28% | [10]; [16] 51% | [11]; at 1.2 µM -31% | [11]; at 3.7 µM -24% | [11]; at 11.0 µM 14% | [12]; [16] 7% | [12]; [17] 50% | [1]; at 1.2 µM -22% | [1]; at 3.7 µM 11% | [2]; [16] 16% | [2]; at 50.0 µM 6.8% and 37% | [13]; at 1.2 µM -10% | [13]; at 3.7 µM -4% | [13]; [16] 54% | [3]; at 1.2 µM -15% | [3]; at 3.7 µM -12% | [3]; at 11.0 µM 49% | [4]; at 1.2 µM -31% | [4]; at 3.7 µM 0% | [14]; at 1.2 µM -46% | [14]; at 3.7 µM -3% | [14]; at 11.0 µM 58% | [5]; [16] 41% | [6]; at 1.2 µM -38% | [6]; at 3.7 µM -18% | [6]; at 11.0 µM 61% | [6]; at 33.0 µM 15%
-6.55% (inactive) and 92% (active): [10]; at 50.0 µM
47.4% (inactive) and 92.5% (active): [12]; at 50.0 µM
3.15% (inactive) and 90.2% (active): [9]; at 50.0 µM

O=C1c2ccccc2-c2ccc(NC(=O)C3CCCCC3C(=O)O)cc21 (stereo unspecified)
inactive: [15]; at 1.2 µM 0% | [15]; at 3.7 µM -2% | [15]; at 11.0 µM -1% | [15]; at 33.0 µM 7% | [15]; at 100.0 µM 40% | [8]; at 1.2 µM -2% | [8]; at 3.7 µM -2% | [8]; at 11.0 µM -3% | [8]; at 33.0 µM 13% | [9]; at 1.2 µM 4% | [9]; at 3.7 µM 5% | [9]; [16] 3% | [9]; at 11.0 µM 10% | [9]; at 33.0 µM 24% | [9]; [17] 22% | [9]; at 50.0 µM 43.1% | [9]; at 100.0 µM 64% | [10]; at 1.2 µM 4% | [10]; at 3.7 µM 6% | [10]; [16] 18% | [10]; at 11.0 µM 5% | [10]; at 33.0 µM 18% | [10]; [17] 15% | [10]; at 50.0 µM 42.6% | [10]; at 100.0 µM 67% | [11]; at 1.2 µM -2% | [11]; at 3.7 µM -12% | [11]; at 11.0 µM -2% | [11]; at 33.0 µM 1% | [12]; [16] -2% | [12]; [17] 7% | [12]; at 50.0 µM 42.3% | [1]; at 1.2 µM -9% | [1]; at 3.7 µM -5% | [1]; at 11.0 µM -10% | [1]; at 33.0 µM -2% | [1]; at 100.0 µM 40% | [2]; [16] -20% | [2]; [17] -58% | [2]; at 50.0 µM 12.7% | [13]; at 1.2 µM 44% | [13]; at 3.7 µM 55% | [13]; [16] 6% | [3]; at 1.2 µM 0% | [3]; at 3.7 µM -1% | [3]; at 11.0 µM 1% | [3]; at 33.0 µM 24% | [4]; at 1.2 µM 7% | [4]; at 3.7 µM 3% | [4]; at 11.0 µM 4% | [4]; at 33.0 µM 1% | [14]; at 1.2 µM 3% | [14]; at 3.7 µM 7% | [14]; at 11.0 µM 15% | [14]; at 33.0 µM 41% | [5]; [16] -7% | [5]; [17] 34% | [5]; at 50.0 µM 41.2% | [6]; at 1.2 µM 12% | [6]; at 3.7 µM 2% | [6]; at 11.0 µM 16% | [6]; at 33.0 µM 31%
active: [8]; at 100.0 µM 72% | [11]; at 100.0 µM 86% | [13]; at 11.0 µM 72% | [13]; at 33.0 µM 80% | [13]; [17] 78% | [13]; at 50.0 µM 90.5% | [13]; at 100.0 µM 90% | [3]; at 100.0 µM 80% | [4]; at 100.0 µM 77% | [14]; at 100.0 µM 85% | [6]; at 100.0 µM 72%
